Source: PubChem BioAssay
Compounds with a hit are over-represented: about 4% of the library has one in this group of screens.
TRHR enhancer: allosterically enhances the human TRH receptor; TRHR cells, fluo-8 calcium fluorescence, EC20 TRH enhancement; enhancement, % at 2 µM; AID 493056; hit rate 0.66% among 360,000; P34981; in the data active means enhancement above about 30%
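Enhancer read-out: after compound pinning and an initial kinetic agonist-mode read, an EC20 of TRH (10 nM final) was injected and fluo-8 calcium signal (Ex 480/Em 530) followed at 1 s/cycle for 100 cycles in TRHR-expressing cells.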
D1 potentiator: enhances dopamine response at the human D1 receptor; HEK293 TREx D1 cells, calcium flux, dopamine EC20 potentiation; hit rate 0.036% among 360,000; potentiation, % at 10 µM; P21728; in the data active means potentiation above about 30%
Target sequence (P21728 whole entry, looked up): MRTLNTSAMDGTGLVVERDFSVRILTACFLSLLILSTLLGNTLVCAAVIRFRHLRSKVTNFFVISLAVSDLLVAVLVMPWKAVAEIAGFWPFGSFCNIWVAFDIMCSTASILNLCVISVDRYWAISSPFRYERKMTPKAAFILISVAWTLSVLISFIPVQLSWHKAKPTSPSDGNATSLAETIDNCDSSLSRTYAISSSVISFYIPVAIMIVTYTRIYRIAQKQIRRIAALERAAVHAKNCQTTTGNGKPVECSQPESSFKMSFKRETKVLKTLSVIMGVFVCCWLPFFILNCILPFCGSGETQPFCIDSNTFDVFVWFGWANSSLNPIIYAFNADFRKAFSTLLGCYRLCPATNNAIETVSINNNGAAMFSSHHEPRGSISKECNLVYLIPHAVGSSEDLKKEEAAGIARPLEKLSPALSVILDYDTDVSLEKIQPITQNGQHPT
TRHR ag: agonists of human TRH receptor; activation, % at 2 µM; AID 493084; TRHR cells, calcium flux fluo-8, FDSS agonist mode; hit rate 0.18% among 360,000; P34981
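Agonist-mode FDSS calcium read (Ex 480/Em 530, 1 s cycles) in 1536-well TRHR cells with fluo-8 dye, after 10-cycle baseline and 23 nL compound addition; TRH at EC20 (10 nM final) added afterwards for the enhancer phase.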
D1 antagonist: blocks dopamine activation of the human D1 receptor; P21728; HEK293 TREx D1 cells, calcium flux, dopamine EC80; stronger effect = lower value; activity change, negative = inhibition, % at 10 µM; hit rate 3.2% among 360,000; AID 504652; in the data active means activity change below about -30%
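Allosteric or orthosteric antagonism assessed as attenuation of the calcium response to EC80 dopamine, added 180 s after compound, in induced HEK293 Trex D1 cells loaded with no-wash calcium dye.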
D1 agonist: activates the human D1 dopamine receptor | P21728 | HEK293 T-REx D1 cells, calcium flux, agonist mode | activation, % at 2 µM | hit rate 1% among 360,000
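Agonism was scored from calcium flux recorded over 180 s (1 read/s) after pintool compound addition, following a 10-cycle baseline. Cells were inducible force-coupled HEK293 TREx D1, plated overnight at 30 C and loaded with no-wash calcium dye.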
GRP78 ERSR act: induces the endoplasmic reticulum stress response in human glioma cells; AID 602332; hit rate 0.02% among 420,000; Potency, µM, actives largely listed as activators; U87-MG GRP78 promoter luciferase reporter, 16 h; active means well fitted activation curve with a large enough effect; further: series mostly up to about 76 µM; nearly all actives have a fitted effect of over 35% in size
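Stably transfected U87-MG glioma cells carrying a GRP78-based luciferase sensor; 16 h compound incubation. Luminescence end-point read 10 min after Bright-Glo addition at room temperature.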
A number is an active result. Unless noted, no stated cut-off is given here; in the data, active means activation above about 30%; inactive means the rest.

How did CN1/C(=C/C=N/NC(=O)c2ccc([N+](=O)[O-])cc2)C(C)(C)c2ccccc21 do in these assays?
TRHR enhancer: inactive; D1 potentiator: inactive; TRHR ag: inactive; D1 antagonist: inactive; D1 agonist: inactive; GRP78 ERSR act: inactive

How did Cc1cc(C(=O)NCc2ccccc2Cl)n(-c2ccccc2)n1 do in these assays?
TRHR enhancer: inactive; D1 potentiator: inactive; TRHR ag: inactive; D1 antagonist: -38; D1 agonist: inactive; GRP78 ERSR act: inactive

Results for COC(=O)c1c(NC(=O)c2ccc(S(=O)(=O)N3CCCC(C)C3)cc2)sc2c1CCN(C(C)C)C2 (configuration not stated) ?
TRHR enhancer: inactive; D1 potentiator: inactive; TRHR ag: inactive; D1 antagonist: inactive; D1 agonist: inactive; GRP78 ERSR act: inactive

Results for Cc1cc(OCC(=O)Nc2cccc(S(=O)(=O)NC3=NCCCCC3)c2)ccc1Cl ?
TRHR enhancer: inactive; D1 potentiator: inactive; TRHR ag: inactive; D1 antagonist: -30.8; D1 agonist: inactive; GRP78 ERSR act: inactive

How did COC(=O)c1ccccc1NC(=O)CNc1ccc(F)c(S(=O)(=O)N2CCOCC2)c1 do in these assays?
TRHR enhancer: inactive; D1 potentiator: inactive; TRHR ag: inactive; D1 antagonist: -51; D1 agonist: inactive; GRP78 ERSR act: inactive

What do the screens show for `Cc1nn(C)c(C)c1NC(=O)/C(C#N)=C\N(C)C`?
TRHR enhancer: inactive; D1 potentiator: inactive; TRHR ag: inactive; D1 antagonist: -54; D1 agonist: inactive; GRP78 ERSR act: inactive

What do the screens show for `O=C(NCC1COc2ccccc2O1)c1ccc(Cl)cc1` (configuration not stated)?
TRHR enhancer: inactive; D1 potentiator: inactive; TRHR ag: inactive; D1 antagonist: inactive; D1 agonist: inactive; GRP78 ERSR act: inactive

Results for Cc1cc(OCc2cc(C(=O)N(C)C3CCOC3)no2)cc(C)c1Cl (configuration not stated) ?
TRHR enhancer: inactive; D1 potentiator: inactive; TRHR ag: inactive; D1 antagonist: -47; D1 agonist: inactive; GRP78 ERSR act: inactive

What do the screens show for `CCn1ncc(C2=NOC(C(=O)Nc3cccc(C(C)=O)c3)C2)c1C` (configuration not stated)?
TRHR enhancer: inactive; D1 potentiator: inactive; TRHR ag: inactive; D1 antagonist: -31.7; D1 agonist: inactive; GRP78 ERSR act: inactive

How did CC(=O)N1CCCc2cc(S(=O)(=O)NCc3ccc(N(C)C)cc3)ccc21 do in these assays?
TRHR enhancer: inactive; D1 potentiator: inactive; TRHR ag: inactive; D1 antagonist: inactive; D1 agonist: inactive; GRP78 ERSR act: inactive

Results for CCCNC(=O)c1onc(CSc2ccccn2)c1C(=O)NCCC ?
TRHR enhancer: inactive; D1 potentiator: inactive; TRHR ag: inactive; D1 antagonist: -38; D1 agonist: inactive; GRP78 ERSR act: inactive

Results for Cn1c(SCC(=O)NCCNC(=O)CSc2nnc(C(F)(F)F)n2C)nnc1C(F)(F)F ?
TRHR enhancer: inactive; D1 potentiator: inactive; TRHR ag: inactive; D1 antagonist: -32; D1 agonist: inactive; GRP78 ERSR act: inactive

What do the screens show for `NC(=O)CC[C@H](NC(=O)c1ccc(Cl)cc1)C(=O)NNC(=O)COc1cccc(Br)c1`?
GRP78 ERSR act: inactive

What do the screens show for `CC(=O)c1cccc(N(CC(=O)Nc2ccc(F)cc2F)S(C)(=O)=O)c1`?
TRHR enhancer: inactive; D1 potentiator: inactive; TRHR ag: inactive; D1 antagonist: inactive; D1 agonist: inactive; GRP78 ERSR act: inactive

Results for O=C(COC(=O)/C=C/c1cccc([N+](=O)[O-])c1)NCCCN1CCCC1=O ?
TRHR enhancer: inactive; D1 potentiator: inactive; TRHR ag: inactive; D1 antagonist: inactive; D1 agonist: inactive; GRP78 ERSR act: inactive

Results for O=C(NCCCN1CCOCC1)c1ccc(Br)s1 ?
TRHR enhancer: inactive; D1 potentiator: inactive; TRHR ag: inactive; D1 antagonist: inactive; D1 agonist: inactive; GRP78 ERSR act: inactive

What do the screens show for `CC1CCN(S(=O)(=O)c2ccc3c(c2)N(CC(=O)NCCCN2CCCC(C)C2)C(=O)CS3)CC1` (configuration not stated)?
TRHR enhancer: inactive; D1 potentiator: inactive; TRHR ag: inactive; D1 antagonist: inactive; D1 agonist: inactive; GRP78 ERSR act: inactive

Results for O=C(NCCN1CCOCC1)c1cc(-c2ccc(Cl)cc2Cl)on1 ?
TRHR enhancer: inactive; D1 potentiator: inactive; TRHR ag: inactive; D1 antagonist: -34; D1 agonist: inactive; GRP78 ERSR act: inactive

What do the screens show for `Brc1ccccc1/C=N/Nc1ccc2ccccc2n1`?
TRHR enhancer: inactive; D1 potentiator: inactive; TRHR ag: inactive; D1 antagonist: inactive; D1 agonist: inactive; GRP78 ERSR act: inactive

How did O=S(=O)(c1ccc(Cl)cc1)n1cnc2ccccc21 do in these assays?
TRHR enhancer: inactive; D1 potentiator: inactive; TRHR ag: inactive; D1 antagonist: inactive; D1 agonist: inactive; GRP78 ERSR act: inactive

What do the screens show for `CC(C)Oc1cccc(C2CC(=O)Nc3cc4c(cc32)OCO4)c1` (configuration not stated)?
TRHR enhancer: inactive; D1 potentiator: inactive; TRHR ag: inactive; D1 antagonist: -32; D1 agonist: 68; GRP78 ERSR act: inactive

What do the screens show for `O=C(c1ccncc1)c1ccc(NC(=O)c2cccs2)cc1`?
TRHR enhancer: inactive; D1 potentiator: inactive; TRHR ag: inactive; D1 antagonist: -34.5; D1 agonist: inactive; GRP78 ERSR act: inactive

Results for CCOc1ccc(-c2nnc3ccc(SCC(=O)Nc4nc5ccc(C)cc5s4)nn23)cc1 ?
TRHR enhancer: inactive; D1 potentiator: inactive; TRHR ag: inactive; D1 antagonist: -43; D1 agonist: inactive; GRP78 ERSR act: inactive

How did COc1ccc(CCN(C)CCC(=O)Nc2ccc(C)cc2)cc1OC do in these assays?
TRHR enhancer: inactive; D1 potentiator: inactive; TRHR ag: inactive; D1 antagonist: inactive; D1 agonist: inactive; GRP78 ERSR act: inactive

What do the screens show for `COC(=O)C(C)Oc1cc(OC(C)C(=O)OC)c2c(-c3ccccc3)cc(=O)oc2c1` (configuration not stated)?
TRHR enhancer: inactive; D1 potentiator: inactive; TRHR ag: inactive; D1 antagonist: inactive; D1 agonist: inactive; GRP78 ERSR act: 31.6µM

Results for CC(C)(C)C(=O)OCc1cc(=O)n2nc(C3CCCCC3)sc2n1 ?
TRHR enhancer: inactive; D1 potentiator: inactive; TRHR ag: inactive; D1 antagonist: -33; D1 agonist: inactive; GRP78 ERSR act: inactive

Results for O=C(Nc1nccs1)C1CC(=O)N(c2ccc(Cl)cc2)C1 (configuration not stated) ?
TRHR enhancer: inactive; D1 potentiator: inactive; TRHR ag: inactive; D1 antagonist: inactive; D1 agonist: inactive; GRP78 ERSR act: inactive

How did Cc1c(C(=O)NCCc2ccccc2)cccc1-n1cnc2cccnc21 do in these assays?
TRHR enhancer: inactive; D1 potentiator: inactive; TRHR ag: inactive; D1 antagonist: -32.0; D1 agonist: inactive; GRP78 ERSR act: inactive

How did CCOc1cc(C(=O)Nc2ccc3nc(N4CCN(C)CC4)cc(C)c3c2)cc(OCC)c1OCC do in these assays?
TRHR enhancer: inactive; D1 potentiator: inactive; TRHR ag: inactive; D1 antagonist: -33.8; D1 agonist: inactive; GRP78 ERSR act: inactive

Results for CCOC(=O)N1CCN(CC(=O)Nc2c(C(=O)OC)[nH]c3ccc(Cl)cc23)CC1 ?
TRHR enhancer: inactive; D1 potentiator: inactive; TRHR ag: inactive; D1 antagonist: inactive; D1 agonist: inactive; GRP78 ERSR act: inactive
